Measurements reported in ChEMBL document CHEMBL1961873, “Compounds: GSK PKIS; Assays: Nanosyn kinase panel” (2012).
Several values for one entry are separate records, joined by “and”; a condition that tells them apart may be missing. Equal entries are not always repeated.

Key:
[1] = biological target: High affinity nerve growth factor receptor (Homo sapiens) (UniProt P04629); settings: at 1 µM;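 further: each value is the mean percent inhibition of TRKA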
[2] = biological target: BDNF/NT-3 growth factors receptor (Homo sapiens) (UniProt Q16620); settings: at 0.1 µM
[3] = biological target: BDNF/NT-3 growth factors receptor (Homo sapiens) (UniProt Q16620); settings: at 1 µM
[4] = biological target: NT-3 growth factor receptor (Homo sapiens) (UniProt Q16288); settings: at 0.1 µM
[5] = biological target: NT-3 growth factor receptor (Homo sapiens) (UniProt Q16288); settings: at 1 µM
[6] = biological target: T1, Tyrosine-protein kinase TXK (Homo sapiens) (UniProt P42681); settings: at 0.1 µM
T1 sequence (whole entry): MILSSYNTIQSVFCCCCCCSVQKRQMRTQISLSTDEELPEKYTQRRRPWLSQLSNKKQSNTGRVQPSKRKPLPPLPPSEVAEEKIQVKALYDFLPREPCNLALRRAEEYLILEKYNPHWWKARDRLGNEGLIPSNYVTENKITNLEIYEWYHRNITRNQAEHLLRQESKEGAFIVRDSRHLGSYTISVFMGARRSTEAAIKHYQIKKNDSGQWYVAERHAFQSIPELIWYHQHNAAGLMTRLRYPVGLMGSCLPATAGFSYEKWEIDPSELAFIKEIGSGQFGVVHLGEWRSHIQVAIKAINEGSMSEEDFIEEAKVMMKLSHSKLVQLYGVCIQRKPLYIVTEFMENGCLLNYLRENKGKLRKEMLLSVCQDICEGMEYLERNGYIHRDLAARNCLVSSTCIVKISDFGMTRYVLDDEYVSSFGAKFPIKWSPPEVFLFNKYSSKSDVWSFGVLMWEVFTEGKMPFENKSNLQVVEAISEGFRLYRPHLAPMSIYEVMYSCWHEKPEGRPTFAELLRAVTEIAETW

[7] = biological target: T1, Tyrosine-protein kinase TXK (Homo sapiens); settings: at 1 µM
[8] = biological target: Non-receptor tyrosine-protein kinase TYK2 (Homo sapiens) (UniProt P29597); settings: at 0.1 µM;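 further: each value is a mean of the inhibition readings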
[9] = biological target: T2, Dual specificity protein kinase TTK (Homo sapiens) (UniProt P33981); settings: at 1 µM;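 further: reported figures are mean TTK inhibition at 1 µM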
T2 sequence (whole entry): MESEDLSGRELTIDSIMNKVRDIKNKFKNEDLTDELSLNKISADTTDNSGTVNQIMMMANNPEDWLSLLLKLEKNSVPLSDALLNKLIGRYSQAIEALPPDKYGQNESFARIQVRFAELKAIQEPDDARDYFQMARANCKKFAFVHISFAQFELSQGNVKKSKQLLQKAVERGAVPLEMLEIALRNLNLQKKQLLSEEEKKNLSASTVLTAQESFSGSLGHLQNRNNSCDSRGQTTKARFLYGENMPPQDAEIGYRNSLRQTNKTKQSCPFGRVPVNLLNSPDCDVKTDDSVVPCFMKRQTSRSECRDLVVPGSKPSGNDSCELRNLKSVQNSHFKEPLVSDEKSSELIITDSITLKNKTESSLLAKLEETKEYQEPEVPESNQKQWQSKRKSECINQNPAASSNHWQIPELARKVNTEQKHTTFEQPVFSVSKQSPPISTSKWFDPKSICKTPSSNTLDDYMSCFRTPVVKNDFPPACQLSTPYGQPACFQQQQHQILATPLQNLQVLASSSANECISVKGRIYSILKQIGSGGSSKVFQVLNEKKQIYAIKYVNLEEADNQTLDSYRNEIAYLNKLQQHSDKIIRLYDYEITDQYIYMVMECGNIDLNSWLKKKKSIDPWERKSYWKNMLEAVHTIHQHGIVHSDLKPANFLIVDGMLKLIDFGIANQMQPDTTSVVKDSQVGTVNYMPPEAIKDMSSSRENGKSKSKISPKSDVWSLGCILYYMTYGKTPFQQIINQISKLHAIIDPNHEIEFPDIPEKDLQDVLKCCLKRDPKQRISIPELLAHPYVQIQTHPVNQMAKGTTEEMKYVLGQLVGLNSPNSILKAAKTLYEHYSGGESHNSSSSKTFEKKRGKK

[10] = biological target: T3, Aurora kinase A (Homo sapiens) (UniProt O14965); settings: at 0.1 µM
T3 sequence (whole entry): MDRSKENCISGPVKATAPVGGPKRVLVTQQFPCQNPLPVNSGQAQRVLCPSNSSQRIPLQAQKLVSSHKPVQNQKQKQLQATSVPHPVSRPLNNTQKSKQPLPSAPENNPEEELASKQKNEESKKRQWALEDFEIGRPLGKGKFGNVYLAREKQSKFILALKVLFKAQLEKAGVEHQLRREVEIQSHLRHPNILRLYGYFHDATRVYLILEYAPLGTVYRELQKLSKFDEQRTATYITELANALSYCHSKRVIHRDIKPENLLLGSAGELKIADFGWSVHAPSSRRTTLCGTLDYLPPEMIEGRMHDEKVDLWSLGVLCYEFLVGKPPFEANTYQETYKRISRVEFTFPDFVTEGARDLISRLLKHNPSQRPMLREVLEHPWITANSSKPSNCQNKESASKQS

[11] = biological target: T3, Aurora kinase A (Homo sapiens); settings: at 1 µM
[12] = biological target: Aurora kinase B (Homo sapiens) (UniProt Q96GD4); settings: at 0.1 µM
[13] = biological target: Aurora kinase B (Homo sapiens) (UniProt Q96GD4); settings: at 1 µM
[14] = biological target: T4, Aurora kinase C (Homo sapiens) (UniProt Q9UQB9); settings: at 0.1 µM
T4 sequence (whole entry): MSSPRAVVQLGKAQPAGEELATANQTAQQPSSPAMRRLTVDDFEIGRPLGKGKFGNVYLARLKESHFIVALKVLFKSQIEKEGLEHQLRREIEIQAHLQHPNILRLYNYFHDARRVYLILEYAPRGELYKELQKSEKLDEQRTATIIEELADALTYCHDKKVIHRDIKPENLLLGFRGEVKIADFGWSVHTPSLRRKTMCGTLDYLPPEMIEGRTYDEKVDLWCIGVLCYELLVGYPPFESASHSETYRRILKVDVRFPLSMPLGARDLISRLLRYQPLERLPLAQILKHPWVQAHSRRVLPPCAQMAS

[15] = biological target: T4, Aurora kinase C (Homo sapiens); settings: at 1 µM
[16] = biological target: Serine/threonine-protein kinase 10 (Homo sapiens) (UniProt O94804); settings: at 0.1 µM
[17] = biological target: Serine/threonine-protein kinase 10 (Homo sapiens) (UniProt O94804); settings: at 1 µM
[18] = biological target: T5, Mitogen-activated protein kinase kinase kinase kinase 2 (Homo sapiens) (UniProt Q12851); settings: at 0.1 µM
T5 sequence (whole entry): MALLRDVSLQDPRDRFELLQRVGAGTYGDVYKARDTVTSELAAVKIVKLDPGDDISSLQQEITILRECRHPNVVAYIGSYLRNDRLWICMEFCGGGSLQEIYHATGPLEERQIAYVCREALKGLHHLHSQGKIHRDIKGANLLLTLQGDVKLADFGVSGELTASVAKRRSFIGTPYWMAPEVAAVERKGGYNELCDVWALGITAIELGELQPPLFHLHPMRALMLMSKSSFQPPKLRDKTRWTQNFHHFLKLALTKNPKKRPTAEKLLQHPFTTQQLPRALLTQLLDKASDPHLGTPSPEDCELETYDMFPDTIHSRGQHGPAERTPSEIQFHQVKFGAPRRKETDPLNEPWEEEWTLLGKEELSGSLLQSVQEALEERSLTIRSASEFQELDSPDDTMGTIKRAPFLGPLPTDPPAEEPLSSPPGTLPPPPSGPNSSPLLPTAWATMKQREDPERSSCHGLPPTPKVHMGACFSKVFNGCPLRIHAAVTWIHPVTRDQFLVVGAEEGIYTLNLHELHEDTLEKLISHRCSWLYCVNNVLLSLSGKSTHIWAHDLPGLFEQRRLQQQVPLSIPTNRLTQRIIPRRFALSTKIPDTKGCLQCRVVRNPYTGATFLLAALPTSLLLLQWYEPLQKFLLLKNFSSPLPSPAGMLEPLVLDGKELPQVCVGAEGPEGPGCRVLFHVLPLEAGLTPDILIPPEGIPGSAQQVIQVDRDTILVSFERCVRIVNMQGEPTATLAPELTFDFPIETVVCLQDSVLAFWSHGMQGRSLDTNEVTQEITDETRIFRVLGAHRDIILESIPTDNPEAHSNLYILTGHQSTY

[19] = biological target: T5, Mitogen-activated protein kinase kinase kinase kinase 2 (Homo sapiens); settings: at 1 µM
[20] = biological target: Mitogen-activated protein kinase kinase kinase kinase 4 (Homo sapiens) (UniProt O95819); settings: at 0.1 µM
Chain of Mitogen-activated protein kinase kinase kinase kinase 4 (Homo sapiens) (O95819 2-1239 limits assumed): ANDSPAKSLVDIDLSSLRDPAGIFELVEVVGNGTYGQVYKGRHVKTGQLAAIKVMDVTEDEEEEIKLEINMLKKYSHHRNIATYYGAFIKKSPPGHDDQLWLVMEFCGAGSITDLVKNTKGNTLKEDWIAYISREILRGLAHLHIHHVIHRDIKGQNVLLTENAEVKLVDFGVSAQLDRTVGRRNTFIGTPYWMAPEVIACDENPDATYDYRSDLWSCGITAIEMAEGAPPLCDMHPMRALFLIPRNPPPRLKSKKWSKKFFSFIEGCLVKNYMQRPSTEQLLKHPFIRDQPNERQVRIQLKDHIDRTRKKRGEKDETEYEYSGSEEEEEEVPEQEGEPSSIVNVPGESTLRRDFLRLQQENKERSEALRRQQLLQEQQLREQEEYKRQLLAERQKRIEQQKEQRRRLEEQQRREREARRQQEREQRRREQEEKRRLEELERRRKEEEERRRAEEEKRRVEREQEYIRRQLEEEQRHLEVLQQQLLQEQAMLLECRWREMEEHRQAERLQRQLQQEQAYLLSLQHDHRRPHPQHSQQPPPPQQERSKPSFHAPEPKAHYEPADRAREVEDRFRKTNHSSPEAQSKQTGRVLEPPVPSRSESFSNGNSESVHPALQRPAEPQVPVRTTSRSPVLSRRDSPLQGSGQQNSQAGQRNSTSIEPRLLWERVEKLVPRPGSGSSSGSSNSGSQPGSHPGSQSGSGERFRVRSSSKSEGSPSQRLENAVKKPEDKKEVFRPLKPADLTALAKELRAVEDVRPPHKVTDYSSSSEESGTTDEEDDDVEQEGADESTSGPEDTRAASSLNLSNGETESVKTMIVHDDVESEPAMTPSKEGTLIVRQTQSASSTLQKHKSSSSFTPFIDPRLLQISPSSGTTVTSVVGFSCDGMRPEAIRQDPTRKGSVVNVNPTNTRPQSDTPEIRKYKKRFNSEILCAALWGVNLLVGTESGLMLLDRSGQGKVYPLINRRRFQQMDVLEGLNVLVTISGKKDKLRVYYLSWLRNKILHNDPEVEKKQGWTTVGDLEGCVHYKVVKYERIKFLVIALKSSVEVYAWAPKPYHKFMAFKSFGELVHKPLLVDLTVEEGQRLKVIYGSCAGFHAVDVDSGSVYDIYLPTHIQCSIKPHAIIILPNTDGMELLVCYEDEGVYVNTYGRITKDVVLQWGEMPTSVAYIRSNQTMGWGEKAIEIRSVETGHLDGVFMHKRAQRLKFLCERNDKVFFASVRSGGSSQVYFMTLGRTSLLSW

Chain of High affinity nerve growth factor receptor (Homo sapiens) (P04629 33-796 limits assumed): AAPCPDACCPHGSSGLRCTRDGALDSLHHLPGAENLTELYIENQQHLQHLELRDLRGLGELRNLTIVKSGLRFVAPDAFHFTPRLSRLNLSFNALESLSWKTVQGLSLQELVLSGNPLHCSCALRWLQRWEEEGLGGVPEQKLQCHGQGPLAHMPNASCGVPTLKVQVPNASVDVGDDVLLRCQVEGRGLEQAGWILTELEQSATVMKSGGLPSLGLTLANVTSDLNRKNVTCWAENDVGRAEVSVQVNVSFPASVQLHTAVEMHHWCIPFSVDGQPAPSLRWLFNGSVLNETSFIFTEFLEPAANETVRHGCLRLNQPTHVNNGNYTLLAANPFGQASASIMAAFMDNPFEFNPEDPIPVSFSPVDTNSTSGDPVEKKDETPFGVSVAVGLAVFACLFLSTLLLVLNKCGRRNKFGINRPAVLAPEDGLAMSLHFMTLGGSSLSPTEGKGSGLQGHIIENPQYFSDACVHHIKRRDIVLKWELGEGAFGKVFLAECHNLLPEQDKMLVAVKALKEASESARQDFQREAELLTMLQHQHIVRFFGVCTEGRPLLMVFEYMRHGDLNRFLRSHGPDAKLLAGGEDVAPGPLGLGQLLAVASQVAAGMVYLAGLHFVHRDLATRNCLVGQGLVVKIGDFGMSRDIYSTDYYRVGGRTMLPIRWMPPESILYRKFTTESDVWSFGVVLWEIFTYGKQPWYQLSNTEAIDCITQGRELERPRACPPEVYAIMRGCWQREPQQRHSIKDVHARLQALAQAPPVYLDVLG
Chain of Non-receptor tyrosine-protein kinase TYK2 (Homo sapiens) (P29597 whole entry): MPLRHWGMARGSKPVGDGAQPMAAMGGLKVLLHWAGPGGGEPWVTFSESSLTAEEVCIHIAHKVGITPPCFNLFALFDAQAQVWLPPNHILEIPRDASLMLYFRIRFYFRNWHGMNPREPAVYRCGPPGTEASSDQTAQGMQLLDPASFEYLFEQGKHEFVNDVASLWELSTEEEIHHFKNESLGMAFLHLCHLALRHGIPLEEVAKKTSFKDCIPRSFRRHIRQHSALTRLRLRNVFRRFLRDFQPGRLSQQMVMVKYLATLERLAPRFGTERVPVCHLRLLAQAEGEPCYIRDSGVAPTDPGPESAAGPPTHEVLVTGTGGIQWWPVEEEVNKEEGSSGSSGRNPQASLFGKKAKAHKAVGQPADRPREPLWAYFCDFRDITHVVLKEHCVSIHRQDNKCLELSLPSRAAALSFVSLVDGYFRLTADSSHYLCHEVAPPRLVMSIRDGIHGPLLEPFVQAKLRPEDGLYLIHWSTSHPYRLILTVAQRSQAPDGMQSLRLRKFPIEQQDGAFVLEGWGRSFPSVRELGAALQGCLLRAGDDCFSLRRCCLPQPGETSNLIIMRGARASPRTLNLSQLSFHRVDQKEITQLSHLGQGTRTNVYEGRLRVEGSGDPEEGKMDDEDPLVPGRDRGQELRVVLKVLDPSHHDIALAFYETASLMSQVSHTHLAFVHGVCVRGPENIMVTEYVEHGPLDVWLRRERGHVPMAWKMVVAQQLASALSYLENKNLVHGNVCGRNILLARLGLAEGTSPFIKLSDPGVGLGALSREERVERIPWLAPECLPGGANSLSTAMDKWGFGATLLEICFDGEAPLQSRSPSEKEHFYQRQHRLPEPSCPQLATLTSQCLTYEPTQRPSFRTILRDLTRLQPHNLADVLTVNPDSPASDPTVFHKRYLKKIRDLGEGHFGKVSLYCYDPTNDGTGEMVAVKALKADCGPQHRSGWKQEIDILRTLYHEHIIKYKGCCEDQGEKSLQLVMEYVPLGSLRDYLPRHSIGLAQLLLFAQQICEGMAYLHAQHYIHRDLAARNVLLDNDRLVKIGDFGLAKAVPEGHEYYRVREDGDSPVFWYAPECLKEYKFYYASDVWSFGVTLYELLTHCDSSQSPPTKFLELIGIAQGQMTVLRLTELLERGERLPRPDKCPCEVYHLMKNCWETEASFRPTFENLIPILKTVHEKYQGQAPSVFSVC
Chain of Aurora kinase B (Homo sapiens) (Q96GD4 whole entry): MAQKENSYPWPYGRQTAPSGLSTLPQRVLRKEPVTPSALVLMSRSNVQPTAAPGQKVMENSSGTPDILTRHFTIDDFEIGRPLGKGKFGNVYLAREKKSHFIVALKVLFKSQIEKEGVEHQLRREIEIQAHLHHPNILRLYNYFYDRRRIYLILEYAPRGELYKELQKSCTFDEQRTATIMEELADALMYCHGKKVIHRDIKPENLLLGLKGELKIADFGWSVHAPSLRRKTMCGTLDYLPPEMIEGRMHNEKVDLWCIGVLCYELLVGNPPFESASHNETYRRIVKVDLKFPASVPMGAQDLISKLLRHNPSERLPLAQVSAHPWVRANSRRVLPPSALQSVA
Chain of BDNF/NT-3 growth factors receptor (Homo sapiens) (Q16620 32-822 limits assumed): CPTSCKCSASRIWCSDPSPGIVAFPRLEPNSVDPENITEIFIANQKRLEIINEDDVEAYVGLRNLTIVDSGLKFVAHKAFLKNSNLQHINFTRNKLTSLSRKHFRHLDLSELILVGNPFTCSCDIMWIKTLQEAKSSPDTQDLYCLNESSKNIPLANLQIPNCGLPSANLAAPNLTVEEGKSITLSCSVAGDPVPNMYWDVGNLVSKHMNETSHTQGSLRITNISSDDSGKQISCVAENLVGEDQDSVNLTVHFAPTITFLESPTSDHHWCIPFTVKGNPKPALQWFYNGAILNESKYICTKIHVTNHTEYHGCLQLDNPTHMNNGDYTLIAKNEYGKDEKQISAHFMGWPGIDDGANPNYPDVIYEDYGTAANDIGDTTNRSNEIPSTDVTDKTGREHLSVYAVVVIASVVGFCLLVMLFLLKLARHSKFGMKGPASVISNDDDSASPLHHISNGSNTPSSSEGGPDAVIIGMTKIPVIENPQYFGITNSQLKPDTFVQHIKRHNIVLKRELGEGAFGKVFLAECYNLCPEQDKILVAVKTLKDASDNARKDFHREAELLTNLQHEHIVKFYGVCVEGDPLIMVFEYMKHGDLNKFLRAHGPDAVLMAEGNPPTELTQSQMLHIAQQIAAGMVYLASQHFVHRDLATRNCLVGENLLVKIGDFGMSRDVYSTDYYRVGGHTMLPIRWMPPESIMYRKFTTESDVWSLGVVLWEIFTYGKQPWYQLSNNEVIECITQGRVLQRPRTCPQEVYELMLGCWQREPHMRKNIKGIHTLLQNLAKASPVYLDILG

| SMILES | inhibition [1] | inhibition [2] | inhibition [3] | inhibition [4] | inhibition [5] | inhibition [6] | inhibition [7] | inhibition [8] | inhibition [9] | inhibition [10] | inhibition [11] | inhibition [12] | inhibition [13] | inhibition [14] | inhibition [15] | inhibition [16] | inhibition [17] | inhibition [18] | inhibition [19] | inhibition [20] |
| --- | --- | --- | --- | --- | --- | --- | --- | --- | --- | --- | --- | --- | --- | --- | --- | --- | --- | --- | --- | --- |
| COc1ccc(-c2nn3ncccc3c2-c2ccnc(Nc3ccc(F)c(F)c3)n2)cc1 | 3.36% | 2.76% | 8.32% | 2.73% | 4.85% | 2.4% | 5% | -2.09% | -0.7% | 2.87% | 28.5% | 4.36% | 14.3% | 1.75% | 6.44% | 7.15% | 23.5% | 2.1% | 1.49% | 8.56% |
| Nc1ncnc2occ(-c3ccc(NC(=O)Nc4cc(C(F)(F)F)ccc4F)cc3)c12 | 89.2% and 97% | 54.8% and 40.6% | 90.7% and 88.5% | 52.9% and 39.5% | 92.8% and 85.3% | 3.14% and 1.59% | 5.09% and 0.12% | -1.29% and 0.57% | 21.4% and 7.71% | 3.16% and -1.11% | – | 24.4% and 17.3% | 69.9% and 55.9% | 13.4% and 13.3% | 92.5% and 68.8% | 25% and 20.8% | 69.2% and 63.1% | 35.8% and 34.4% | 66.3% and 65.5% | 7.35% and 0.68% |
| Nc1nccc(-c2c(-c3ccc(F)cc3)ncn2C2CCNCC2)n1 | -2.46% and 2.61% | -1.2% and 0.85% | -0.92% and 0.76% | -2.82% and 1.09% | -1.78% and 1.96% | -1.02% and 1.02% | -0.81% and 3.65% | 0.9% and -0.21% | -1.76% and -0.14% | -4.27% and 0.74% | 2.76% and 3.22% | -5.29% and 2.13% | -0.57% and 3.55% | -7.14% and -0.01% | -5.53% and -3.08% | -0.78% and 0.07% | 4.14% and -0.32% | -0.37% and 2% | 4.6% and 3.83% | -1.38% and 3.46% |
| CNC(=O)c1cncc(/C=C/c2ccccc2C)c1 | 1.73% | 2.61% | 4.3% | 3.82% | 5.34% | 6.85% | 24.5% | -2.79% | 11.7% | 1.35% | 9.59% | 3.77% | -0.01% | 2.1% | -3.67% | 6.73% | 9.43% | 0.94% | 2.16% | 8.34% |
| N#Cc1ccc2c(-c3ccnc(NC4CC4)n3)c(-c3ccc(F)cc3)nn2c1 | -2.02% | 0.12% | 0.68% | -1.35% | -1.48% | 0.94% | 12.3% | 0.53% | 3.53% | 0.84% | 0.56% | 0.7% | -0.38% | 0.81% | 5.38% | 2.63% | 4.13% | 0.19% | 2.06% | 5.83% |
| COc1cc(N2CCN(C(C)C)CC2)ccc1Nc1nc(Nc2cccc(F)c2C(=O)O)c2cc[nH]c2n1 | 0.85% | 3.78% | 6.6% | 2.64% | 4.58% | 1.98% | 3.5% | -3.16% | 77.3% | 3.47% | 6.46% | 4.82% | 5.02% | 0.7% | -0.44% | 5.69% | 9.11% | 0.91% | 3.18% | 7.43% |
| CCCNc1cccc(-n2ncc3c(N/N=C/c4ccncc4)ncnc32)c1 | 7.34% | 5.18% | 33.9% | 4.23% | 36.8% | 2.17% | 8.54% | -0.85% | 15.7% | 9.48% | 70.7% | 14.3% | 43.8% | 17% | 58.5% | 6.3% | 28.4% | 1.16% | 3.57% | 9.69% |
| c1ccc(-c2n[nH]cc2-c2ccnc(-c3ccc(OCCn4ccnc4)cc3)c2)nc1 | 3.78% | 0.64% | 4.04% | 0.02% | 4.91% | 0.7% | 4.37% | 1.04% | 10.7% | 1.14% | 11.1% | 1.69% | 15.1% | 1.04% | 7.73% | 2.54% | 4.01% | 3.67% | 7.08% | 42.6% |
| CS(=O)(=O)CCNCc1ccoc1-c1ccc2ncnc(Nc3ccc(OCc4ccccc4)cc3)c2c1 | 1.88% | 1.72% | 4.41% | 2.02% | 1.74% | 0.41% | 1.96% | 1.14% | 5.58% | 3.55% | 5.63% | 0.11% | 8.33% | 3.25% | 9.46% | -0.07% | 3.99% | 1.72% | 1.42% | 0.34% |
